Structures are written as SMILES. Inconclusive results are not listed. Active and inactive are the calls of the source. How the source made its calls: active means hit-call score of the fitted dose curve at least 0.9, where 1 is the maximum; inconclusive means response in the unintended direction; inactive means score below 0.9.

Sequence of AR (gene 367) (P10275 whole entry, looked up): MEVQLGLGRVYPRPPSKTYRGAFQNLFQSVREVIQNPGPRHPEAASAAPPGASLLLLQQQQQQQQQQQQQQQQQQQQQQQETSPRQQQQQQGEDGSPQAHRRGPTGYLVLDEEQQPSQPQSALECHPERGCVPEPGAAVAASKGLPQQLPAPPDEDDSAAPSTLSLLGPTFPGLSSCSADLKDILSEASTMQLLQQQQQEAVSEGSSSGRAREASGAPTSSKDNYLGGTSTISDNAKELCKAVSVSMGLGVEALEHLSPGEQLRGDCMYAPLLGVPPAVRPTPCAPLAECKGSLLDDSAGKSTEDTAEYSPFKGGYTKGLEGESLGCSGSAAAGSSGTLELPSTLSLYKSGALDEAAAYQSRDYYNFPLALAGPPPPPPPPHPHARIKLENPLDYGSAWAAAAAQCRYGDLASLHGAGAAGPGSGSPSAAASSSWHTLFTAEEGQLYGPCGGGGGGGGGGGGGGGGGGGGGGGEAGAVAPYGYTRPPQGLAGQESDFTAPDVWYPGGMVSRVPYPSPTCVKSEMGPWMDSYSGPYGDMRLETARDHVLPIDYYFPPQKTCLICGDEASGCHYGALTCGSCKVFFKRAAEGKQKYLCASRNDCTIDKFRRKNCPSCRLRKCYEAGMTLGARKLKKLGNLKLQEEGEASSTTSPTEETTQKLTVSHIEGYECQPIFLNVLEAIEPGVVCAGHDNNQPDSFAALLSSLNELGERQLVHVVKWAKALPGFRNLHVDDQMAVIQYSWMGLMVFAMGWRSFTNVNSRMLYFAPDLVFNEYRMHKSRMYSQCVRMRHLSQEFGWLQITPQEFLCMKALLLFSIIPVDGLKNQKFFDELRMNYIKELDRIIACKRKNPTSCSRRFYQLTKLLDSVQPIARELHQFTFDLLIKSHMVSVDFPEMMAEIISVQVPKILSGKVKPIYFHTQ

The first experiment has as its target AR (gene 367) (UniProt P10275). The experiment in a line: ACEA_AR_agonist_80hr: ACEA Biosciences xCELLigence Real-Time Cell Analysis on Androgen Receptor Agonism for Proliferation (AID 2283783).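 Further: hits increase impedance growth signal above DMSO baseline.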 In a few lines: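 Androgen-driven proliferation in 22Rv1 cells is tracked as electrical impedance, taken 80 h after continuous exposure to compound (eight concentrations, 1:4 steps, maximum 100 uM final). Activity is fitted in the positive direction with DMSO as baseline.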
Regarding `CS/C(C)=N/OC(=O)N(C)SN(C)C(=O)O/N=C(\C)SC`, the compound was classed as inactive. `CC1=C(C(=O)Nc2ccccc2)SCCO1`: the outcome was inactive. Turning to `CN(C)C(=S)SSC(=S)N(C)C`, the result was inactive.

As for `Cc1ccc(-c2c(Cl)nc(C#N)n2S(=O)(=O)N(C)C)cc1`, the compound was called inactive. For `CO/C=C(/C(=O)OC)c1ccccc1Oc1cc(Oc2ccccc2C#N)ncn1`, the call was inactive. Still for that read-out and setting: next, `CCCC1COC(Cn2cncn2)(c2ccc(Cl)cc2Cl)O1` (stereo unspecified): “inactive”. In the case of `N#Cc1cc(Br)c(O)c(Br)c1`, the compound was called inactive. Same read-out and setting: next, `Cc1cc(Cl)ccc1OCC(=O)O`: “inactive”; `CCCCNC(=O)n1c(NC(=O)OC)nc2ccccc21`: “inactive”.

System in the next experiment: not listed separately
The experiment is described as follows: STM_H9_NormalizedViability: Cytotoxicity Assessment at 120 hours in the Stemina devTOX quickPredict H9 human embryonic stem cell (hESC)-based Assay (AID 2283784). Put shortly:
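Pluripotent H9 cells dosed, fresh medium plus compound q24h → cell layer read by CellTiter-Fluor → RFU blank-corrected, normalized to DMSO 0.1% mean. Loss-of-signal fit, DMSO as baseline.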
Usually AC50 stands for the concentration giving half of the maximal activity seen. Consider `CCCCOC(=O)c1ccccc1C(=O)OCCCC`, for which the AC50 was 50 µM (active). On to `CC1COC(Cn2cncn2)(c2ccc(Oc3ccc(Cl)cc3)cc2Cl)O1` (stereo unspecified), for which the AC50 was 6.39 µM (active).

With `COC(=O)N(OC)c1ccccc1COc1ccn(-c2ccc(Cl)cc2)n1`, the AC50 is 0.5 µM (active). For `CC(C)(C)c1ccc(CSc2cnn(C(C)(C)C)c(=O)c2Cl)cc1`, the half-maximal activity concentration (AC50) was 0.12 µM (active). On to `CCc1nn(C)c(C(=O)NCc2ccc(C(C)(C)C)cc2)c1Cl`, for which the AC50 was 2.12 µM (active). In the case of `CCOC(=O)CC(SP(=S)(OC)OC)C(=O)OCC` (stereo unspecified), the AC50 is 78.9 µM (active). As to `CN(C)C(=S)SSC(=S)N(C)C`, the AC50 was 50 µM (active). Take `CON(C)C(=O)Nc1ccc(Cl)c(Cl)c1`: the result was inactive.

In the case of `CO/C=C(/C(=O)OC)c1ccccc1Oc1cc(Oc2ccccc2C#N)ncn1`, the result was inactive. As for `CCNc1nc(Cl)nc(NCC)n1`, the result was inactive.

On to `CCNc1nc(Cl)nc(NC(C)C)n1`, for which the result was inactive. Consider `OC(c1ccc(Cl)cc1)(c1cncnc1)c1ccccc1Cl` (stereo unspecified), for which the result was inactive.

The record behind these values is PubChem BioAssay (EPA / NIEHS).
